Consider 30 compounds from PubChem BioAssay.

Molecules are shown by their SMILES.

The assay can be described thus: small-molecule microarray binders of probe aEGFR, primary screen, biochemical, biotinylated probe, 635/667 nm fluorescence (AID 1097).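 Further: probe is a biotinylated anti-EGFR antibody binding compounds printed on slides; score combines fluorescence near 667 nm and signal to noise of each spot.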 The following applies: higher = more signal.
As for `O=C1CCCC(C2=CCCCC2=O)C1` (stereo not given), the composite z-score was -0.029.
The same measure for `Cn1c(=O)n2n(c1=O)[C@H]1[C@H](O)[C@@H]3O[C@@H]3C(=NOCc3ccccc3)[C@H]1CC2`: -0.118; for `CO[C@H](C1CCCCC1)[C@H](C)C=CCC(=O)OCCCc1ccccc1`: -0.134; for `COC(=O)[C@H](C)NC(=O)CCC1CC(OC(=O)NCc2ccc3c(c2)OCO3)CC2(CCCC(COC(=O)NCC(c3ccccc3)c3ccccc3)O2)O1` (stereo not given in full): 0.0004.
`O=c1n(-c2ccccc2)c(=O)n2n1CC[C@@H]1C(=NOCc3ccccc3)[C@H]3O[C@H]3[C@@H](O)[C@@H]12` showed a composite z-score of -0.0531.
The figure for `COC(=O)[C@H]1[C@@H](O)[C@@]2(O)c3ccccc3O[C@@]2(c2ccccc2)[C@@H]1c1ccccc1` is -0.123.
The figure for `COC(=O)CC=C[C@@H](C)[C@@H](C=NOC(C)CN1CCCc2nc(C)c(C)cc21)OC` (stereo not given in full) is 0.0009.
The same measure for `COC(=O)[C@H](C)NC(=O)CCC1CC(OC(=O)NCCc2ccc(F)cc2)CC2(CCCC(COC(=O)NCc3cccc(C(F)(F)F)c3)O2)O1` (stereo not given in full): -0.0647; for `Cc1ccc(S(=O)(=O)N[C@H]2COC(=O)CC=C[C@H](C)[C@@H](NS(=O)(=O)c3ccc(C)cc3)COC(=O)CC=C[C@@H]2C)cc1`: -0.068.
As for `CON=C1[C@H]2CCn3c(=O)n(-c4ccccc4)c(=O)n3[C@H]2[C@H](O)[C@@H]2O[C@H]12`, the composite z-score is -0.177.
The same measure for `C#CCCCON=C1C[C@@H](O)[C@@H](O)[C@@H]2[C@@H]3C(=O)N(C(C)(C)C)C(=O)[C@@H]3CC[C@@H]12`: -0.106; for `CO[C@H]1COC(=O)CC=C[C@@H](C)[C@H](NS(=O)(=O)c2ccc(C)cc2)COC(=O)CCC[C@@H]1C`: -0.067.
The figure for `COc1ccc(COC(=O)NN=C2C[C@@H](O)[C@@H](O)[C@@H]3[C@@H]4C(=O)N(c5ccc(F)cc5F)C(=O)[C@@H]4CC[C@H]23)cc1` is -0.171.
The figure for `COc1ccc(O[C@H]2C=C[C@@H](c3ccccc3)O[C@@H]2COC(=O)CCC(C)=NOC[C@@H](O)[C@H]2O[C@@H]3OC(C)(C)O[C@@H]3[C@H]2O)cc1` is -0.0592; for `CO[C@H]1COC(=O)CC=C[C@H](C)[C@@H](OC)COC(=O)[C@H](C)COC(=O)CC=C[C@@H]1C` it is -0.0439; for `CCOC(=O)C1=NO[C@]2(C=C(Br)C3(OCCCO3)[C@H]3O[C@H]32)C1` it is 0.0214.
In turn, `Cc1cc2c(nc1C)CCCCN2CC(C)ON=C1[C@H]2CCn3c(=O)n(-c4ccccc4)c(=O)n3[C@H]2[C@H](O)[C@@H]2O[C@H]12` (stereo not given in full) yielded a composite z-score of -0.0922.
Take `COc1ccc(O[C@H]2C=C[C@@H](c3ccccc3)O[C@@H]2COC(=O)CCC(C)=NO[C@@H]2O[C@H](COC(C)=O)[C@@H](OC(C)=O)[C@H](OC(C)=O)[C@H]2OC(C)=O)cc1`: the composite z-score was -0.0271.
The same measure for `Cc1cc2c(c(=O)o1)[C@@H](O)[C@H]1O[C@H]1C2=O`: -0.12; for `CCOC(=O)CCN1C(=O)[C@H]2[C@H]3[C@H](O)[C@H](O)CC(=NNC(=O)OCc4ccccc4)[C@@H]3CC[C@H]2C1=O`: -0.0688; for `O=C1[C@H]2[C@H]3[C@H](O)[C@H](O)CC(=NOC[C@@H](O)COCc4ccco4)[C@@H]3CC[C@H]2C(=O)N1C[C@@H]1CCCO1`: -0.344.
The same measure for `CC(C)CON=C1C[C@@H](O)[C@@H](O)[C@@H]2[C@@H]3C(=O)N(C[C@@H]4CCCO4)C(=O)[C@@H]3CC[C@@H]12`: -0.22; for `CON=Cc1ccc(C(=O)N2[C@H](c3ccc(C)cc3)[C@@H](C)CC[C@H]2C(=O)OC)cc1`: -0.262.
The same measure for `C[C@@H](c1ccccc1)N1C(=O)[C@H]2[C@H]3[C@H](O)[C@H](O)CC(=O)[C@H]3CC[C@H]2C1=O`: -0.108; for `CC(C)CON=C1C[C@@H](O)[C@@H](O)[C@@H]2[C@@H]3C(=O)N(Cc4ccc5c(c4)OCO5)C(=O)[C@@H]3CC[C@H]12`: -0.0697; for `CCN1C(=O)[C@H]2[C@H]3[C@H](O)[C@H](O)CC(=NOCC(C)C)[C@@H]3CC[C@H]2C1=O`: 0.051.
For `CC(C)=NO[C@H](C)c1cn([C@H](CO)Cc2ccccc2)nn1`, the composite z-score is -0.0406.
On to `CCCNC(=O)OC[C@H]1O[C@H](c2ccccc2)C=C[C@@H]1Oc1ccc(OC)cc1`, for which the composite z-score is -0.146.
The figure for `C[C@@H]1CC[C@H]2C(=O)O[C@@H](Cc3ccccc3)CN2[C@H]1c1ccc(Br)cc1` is -0.0485; for `COc1ccc(O[C@H]2C=C[C@@H](c3ccccc3)O[C@@H]2CON=C(C)CCC(=O)OC[C@H]2O[C@H](c3ccccc3)C=C[C@@H]2Oc2ccc(OC)cc2)cc1` it is -0.267.
